# Data as given in publication PMC11006913.
# Legend:
# Experiment in all cases: PBM; 200 nM protein, PBS
# Details in all cases: dsDNA, one strand shown
# CRX [1] = molecular target: CRX (Homo sapiens, UniProt O43186 26-111)
# SIX6 = molecular target: T1, SIX6 (Homo sapiens, UniProt O95475 114-200, T165P)
# T1 sequence: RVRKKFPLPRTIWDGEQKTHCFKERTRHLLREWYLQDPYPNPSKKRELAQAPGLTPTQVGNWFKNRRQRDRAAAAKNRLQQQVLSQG
# CRX [2] = molecular target: CRX (Homo sapiens, UniProt O43186 26-111, E42D)
# CRX [3] = molecular target: CRX (Homo sapiens, UniProt O43186 26-111, R41L)
# MSX2 [4] = molecular target: MSX2 (Homo sapiens, UniProt P35548 130-214, R199I)
# MSX2 [5] = molecular target: MSX2 (Homo sapiens, UniProt P35548 130-214)
# PROP1 [6] = molecular target: PROP1 (Homo sapiens, UniProt O75360 56-141)
# PROP1 [7] = molecular target: PROP1 (Homo sapiens, UniProt O75360 56-141, R99H)
# VAX1 [8] = molecular target: VAX1 (Homo sapiens, UniProt Q5SQQ9 86-172)
# PROP1 [9] = molecular target: PROP1 (Homo sapiens, UniProt O75360 56-141, F88S)
# MSX2 [10] = molecular target: MSX2 (Homo sapiens, UniProt P35548 130-214, F161Y)
# VAX1 [11] = molecular target: VAX1 (Homo sapiens, UniProt Q5SQQ9 86-172, T142I)
# VAX1 [12] = molecular target: VAX1 (Homo sapiens, UniProt Q5SQQ9 86-172, K157R)
# ALX1 [13] = molecular target: ALX1 (Homo sapiens, UniProt Q15699 118-204, L144V)
# ALX1 [14] = molecular target: ALX1 (Homo sapiens, UniProt Q15699 118-204, L144R)
# ALX1 [15] = molecular target: ALX1 (Homo sapiens, UniProt Q15699 118-204)
# NKX2-6 = molecular target: T2, NKX2-6 (Homo sapiens, UniProt A6NCS4 118-204, R150C)
# T2 sequence: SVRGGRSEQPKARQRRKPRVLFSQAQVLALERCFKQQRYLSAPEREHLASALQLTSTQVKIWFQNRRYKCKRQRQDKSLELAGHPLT
# NKX3-2 [16] = molecular target: NKX3-2 (Homo sapiens, UniProt P78367 192-278, P234S)
# NKX3-2 [17] = molecular target: NKX3-2 (Homo sapiens, UniProt P78367 192-278)
# ALX4 [18] = molecular target: ALX4 (Homo sapiens, UniProt Q9H161 200-286)
# PRRX1 [19] = molecular target: PRRX1 (Homo sapiens, UniProt P54821 80-166, F113S)
# ALX4 [20] = molecular target: ALX4 (Homo sapiens, UniProt Q9H161 200-286, Q225E)
# PRRX1 [21] = molecular target: PRRX1 (Homo sapiens, UniProt P54821 80-166)
# Chain of PRRX1 (Homo sapiens, UniProt P54821 80-166) (P54821 80-166): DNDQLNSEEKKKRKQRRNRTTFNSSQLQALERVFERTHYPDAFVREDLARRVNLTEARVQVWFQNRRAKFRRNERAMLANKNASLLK
# Chain of CRX (Homo sapiens, UniProt O43186 26-111, R41L) (O43186 26-111 R41L): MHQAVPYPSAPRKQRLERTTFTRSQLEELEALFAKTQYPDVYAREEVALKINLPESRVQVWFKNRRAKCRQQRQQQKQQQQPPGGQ
# Chain of CRX (Homo sapiens, UniProt O43186 26-111) (O43186 26-111): as the sequence (O43186 26-111 R41L) above, with L16R counted along it
# Chain of CRX (Homo sapiens, UniProt O43186 26-111, E42D) (O43186 26-111 E42D): as the sequence (O43186 26-111 R41L) above, with L16R, E17D counted along it
# Chain of MSX2 (Homo sapiens, UniProt P35548 130-214) (P35548 130-214): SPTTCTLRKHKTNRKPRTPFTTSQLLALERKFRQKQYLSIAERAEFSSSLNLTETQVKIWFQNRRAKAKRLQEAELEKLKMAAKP
# Chain of MSX2 (Homo sapiens, UniProt P35548 130-214, F161Y) (P35548 130-214 F161Y): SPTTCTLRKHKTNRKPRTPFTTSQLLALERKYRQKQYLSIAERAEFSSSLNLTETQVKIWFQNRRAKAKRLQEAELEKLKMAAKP
# Chain of MSX2 (Homo sapiens, UniProt P35548 130-214, R199I) (P35548 130-214 R199I): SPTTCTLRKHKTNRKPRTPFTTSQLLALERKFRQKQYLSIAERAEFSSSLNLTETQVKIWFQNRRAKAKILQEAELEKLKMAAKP
# Chain of VAX1 (Homo sapiens, UniProt Q5SQQ9 86-172, K157R) (Q5SQQ9 86-172 K157R): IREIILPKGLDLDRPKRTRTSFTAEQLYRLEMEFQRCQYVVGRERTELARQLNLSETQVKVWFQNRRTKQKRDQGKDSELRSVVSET
# Chain of PRRX1 (Homo sapiens, UniProt P54821 80-166, F113S) (P54821 80-166 F113S): as the sequence (P54821 80-166) above, with F34S counted along it
# Chain of VAX1 (Homo sapiens, UniProt Q5SQQ9 86-172, T142I) (Q5SQQ9 86-172 T142I): as the sequence (Q5SQQ9 86-172 K157R) above, with T57I, R72K counted along it
# Chain of VAX1 (Homo sapiens, UniProt Q5SQQ9 86-172) (Q5SQQ9 86-172): as the sequence (Q5SQQ9 86-172 K157R) above, with R72K counted along it
# Chain of ALX4 (Homo sapiens, UniProt Q9H161 200-286, Q225E) (Q9H161 200-286 Q225E): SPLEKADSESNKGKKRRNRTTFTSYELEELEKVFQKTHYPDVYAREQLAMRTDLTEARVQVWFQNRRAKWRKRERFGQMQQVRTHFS
# Chain of PROP1 (Homo sapiens, UniProt O75360 56-141) (O75360 56-141): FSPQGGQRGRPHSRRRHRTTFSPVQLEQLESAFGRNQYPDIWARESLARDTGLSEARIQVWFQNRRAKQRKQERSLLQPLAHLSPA
# Chain of ALX4 (Homo sapiens, UniProt Q9H161 200-286) (Q9H161 200-286): as the sequence (Q9H161 200-286 Q225E) above, with E26Q counted along it
# Chain of PROP1 (Homo sapiens, UniProt O75360 56-141, F88S) (O75360 56-141 F88S): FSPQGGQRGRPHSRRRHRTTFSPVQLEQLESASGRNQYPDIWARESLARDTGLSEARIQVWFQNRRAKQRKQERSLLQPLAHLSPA
# Chain of NKX3-2 (Homo sapiens, UniProt P78367 192-278, P234S) (P78367 192-278 P234S): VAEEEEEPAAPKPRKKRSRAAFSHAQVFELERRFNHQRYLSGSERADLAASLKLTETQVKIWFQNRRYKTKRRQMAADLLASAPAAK
# Chain of ALX1 (Homo sapiens, UniProt Q15699 118-204) (Q15699 118-204): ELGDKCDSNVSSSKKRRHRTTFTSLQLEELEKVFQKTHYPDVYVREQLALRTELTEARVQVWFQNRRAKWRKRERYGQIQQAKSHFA
# Chain of ALX1 (Homo sapiens, UniProt Q15699 118-204, L144V) (Q15699 118-204 L144V): as the sequence (Q15699 118-204) above, with L27V counted along it
# Chain of NKX3-2 (Homo sapiens, UniProt P78367 192-278) (P78367 192-278): as the sequence (P78367 192-278 P234S) above, with S43P counted along it
# Chain of ALX1 (Homo sapiens, UniProt Q15699 118-204, L144R) (Q15699 118-204 L144R): as the sequence (Q15699 118-204) above, with L27R counted along it
# Chain of PROP1 (Homo sapiens, UniProt O75360 56-141, R99H) (O75360 56-141 R99H): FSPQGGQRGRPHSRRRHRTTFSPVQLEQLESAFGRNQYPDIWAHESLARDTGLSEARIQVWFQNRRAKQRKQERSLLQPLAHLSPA
sequence,measurement,setting,value
GCGGATCA,binding signal,CRX [1],"11.3 upbm affinity estimate (log intensity, higher = more binding, comparable within an allelic series)"
same,binding signal,SIX6,"9.3 upbm affinity estimate (log intensity, higher = more binding, comparable within an allelic series)"
same,binding signal,CRX [2],"11.2 upbm affinity estimate (log intensity, higher = more binding, comparable within an allelic series)"
same,binding signal,CRX [3],"10.8 upbm affinity estimate (log intensity, higher = more binding, comparable within an allelic series)"
GTGCCACA,binding signal,CRX [1],"8.41 upbm affinity estimate (log intensity, higher = more binding, comparable within an allelic series)"
same,binding signal,CRX [2],"8.34 upbm affinity estimate (log intensity, higher = more binding, comparable within an allelic series)"
same,binding signal,MSX2 [4],"9.58 upbm affinity estimate (log intensity, higher = more binding, comparable within an allelic series)"
same,binding signal,MSX2 [5],"9.65 upbm affinity estimate (log intensity, higher = more binding, comparable within an allelic series)"
same,binding signal,PROP1 [6],"6.66 upbm affinity estimate (log intensity, higher = more binding, comparable within an allelic series)"
same,binding signal,PROP1 [7],"6.7 upbm affinity estimate (log intensity, higher = more binding, comparable within an allelic series)"
same,binding signal,VAX1 [8],"7.16 upbm affinity estimate (log intensity, higher = more binding, comparable within an allelic series)"
same,binding signal,PROP1 [9],"6.8 upbm affinity estimate (log intensity, higher = more binding, comparable within an allelic series)"
same,binding signal,MSX2 [10],"9.56 upbm affinity estimate (log intensity, higher = more binding, comparable within an allelic series)"
same,binding signal,VAX1 [11],"7.19 upbm affinity estimate (log intensity, higher = more binding, comparable within an allelic series)"
same,binding signal,CRX [3],"8.33 upbm affinity estimate (log intensity, higher = more binding, comparable within an allelic series)"
same,binding signal,VAX1 [12],"7.08 upbm affinity estimate (log intensity, higher = more binding, comparable within an allelic series)"
CGCTCGCC,binding signal,CRX [1],"7.99 upbm affinity estimate (log intensity, higher = more binding, comparable within an allelic series)"
same,binding signal,CRX [2],"8.05 upbm affinity estimate (log intensity, higher = more binding, comparable within an allelic series)"
same,binding signal,MSX2 [4],"9.42 upbm affinity estimate (log intensity, higher = more binding, comparable within an allelic series)"
same,binding signal,ALX1 [13],"6.31 upbm affinity estimate (log intensity, higher = more binding, comparable within an allelic series)"
same,binding signal,ALX1 [14],"6.41 upbm affinity estimate (log intensity, higher = more binding, comparable within an allelic series)"
same,binding signal,MSX2 [5],"9.46 upbm affinity estimate (log intensity, higher = more binding, comparable within an allelic series)"
same,binding signal,VAX1 [8],"6.87 upbm affinity estimate (log intensity, higher = more binding, comparable within an allelic series)"
same,binding signal,MSX2 [10],"9.5 upbm affinity estimate (log intensity, higher = more binding, comparable within an allelic series)"
same,binding signal,VAX1 [11],"7.1 upbm affinity estimate (log intensity, higher = more binding, comparable within an allelic series)"
same,binding signal,CRX [3],"8.16 upbm affinity estimate (log intensity, higher = more binding, comparable within an allelic series)"
same,binding signal,ALX1 [15],"6.39 upbm affinity estimate (log intensity, higher = more binding, comparable within an allelic series)"
same,binding signal,VAX1 [12],"7.05 upbm affinity estimate (log intensity, higher = more binding, comparable within an allelic series)"
GACGCGCC,binding signal,CRX [1],"8.22 upbm affinity estimate (log intensity, higher = more binding, comparable within an allelic series)"
same,binding signal,NKX2-6,"9.4 upbm affinity estimate (log intensity, higher = more binding, comparable within an allelic series)"
same,binding signal,CRX [2],"8.15 upbm affinity estimate (log intensity, higher = more binding, comparable within an allelic series)"
same,binding signal,NKX3-2 [16],"10.5 upbm affinity estimate (log intensity, higher = more binding, comparable within an allelic series)"
same,binding signal,CRX [3],"8.22 upbm affinity estimate (log intensity, higher = more binding, comparable within an allelic series)"
same,binding signal,NKX3-2 [17],"10.5 upbm affinity estimate (log intensity, higher = more binding, comparable within an allelic series)"
AGCTCAGG,binding signal,CRX [1],"9.99 upbm affinity estimate (log intensity, higher = more binding, comparable within an allelic series)"
same,binding signal,CRX [2],"9.91 upbm affinity estimate (log intensity, higher = more binding, comparable within an allelic series)"
CCTCCCAC,binding signal,CRX [1],"8.12 upbm affinity estimate (log intensity, higher = more binding, comparable within an allelic series)"
same,binding signal,ALX4 [18],"7.99 upbm affinity estimate (log intensity, higher = more binding, comparable within an allelic series)"
same,binding signal,PRRX1 [19],"9.27 upbm affinity estimate (log intensity, higher = more binding, comparable within an allelic series)"
same,binding signal,ALX4 [20],"8.07 upbm affinity estimate (log intensity, higher = more binding, comparable within an allelic series)"
same,binding signal,CRX [2],"8.07 upbm affinity estimate (log intensity, higher = more binding, comparable within an allelic series)"
same,binding signal,CRX [3],"8.16 upbm affinity estimate (log intensity, higher = more binding, comparable within an allelic series)"
same,binding signal,PRRX1 [21],"9.17 upbm affinity estimate (log intensity, higher = more binding, comparable within an allelic series)"
ACTGCGTG,binding signal,CRX [1],"8.27 upbm affinity estimate (log intensity, higher = more binding, comparable within an allelic series)"
same,binding signal,PRRX1 [19],"9.32 upbm affinity estimate (log intensity, higher = more binding, comparable within an allelic series)"
same,binding signal,CRX [2],"8.35 upbm affinity estimate (log intensity, higher = more binding, comparable within an allelic series)"
same,binding signal,CRX [3],"8.29 upbm affinity estimate (log intensity, higher = more binding, comparable within an allelic series)"
same,binding signal,PRRX1 [21],"9.57 upbm affinity estimate (log intensity, higher = more binding, comparable within an allelic series)"
